Measured values: PubChem BioAssay AID2807 (Vanderbilt High Throughput Screening Facility, 2010)
Results with a measured potency or affinity are listed apart.

These compounds were tested against Metabotropic glutamate receptor 4 (Homo sapiens) (UniProt Q14833) (assay: PubChem AID 2807). Settings: CHO hmGluR4/Gqi5 calcium mobilization, PAM potentiation; series mostly up to 30 µM; potentiation (% max glutamate): at the top concentration; call rule not given here.
Sequence of Metabotropic glutamate receptor 4 (Homo sapiens) (Q14833 whole entry, looked up): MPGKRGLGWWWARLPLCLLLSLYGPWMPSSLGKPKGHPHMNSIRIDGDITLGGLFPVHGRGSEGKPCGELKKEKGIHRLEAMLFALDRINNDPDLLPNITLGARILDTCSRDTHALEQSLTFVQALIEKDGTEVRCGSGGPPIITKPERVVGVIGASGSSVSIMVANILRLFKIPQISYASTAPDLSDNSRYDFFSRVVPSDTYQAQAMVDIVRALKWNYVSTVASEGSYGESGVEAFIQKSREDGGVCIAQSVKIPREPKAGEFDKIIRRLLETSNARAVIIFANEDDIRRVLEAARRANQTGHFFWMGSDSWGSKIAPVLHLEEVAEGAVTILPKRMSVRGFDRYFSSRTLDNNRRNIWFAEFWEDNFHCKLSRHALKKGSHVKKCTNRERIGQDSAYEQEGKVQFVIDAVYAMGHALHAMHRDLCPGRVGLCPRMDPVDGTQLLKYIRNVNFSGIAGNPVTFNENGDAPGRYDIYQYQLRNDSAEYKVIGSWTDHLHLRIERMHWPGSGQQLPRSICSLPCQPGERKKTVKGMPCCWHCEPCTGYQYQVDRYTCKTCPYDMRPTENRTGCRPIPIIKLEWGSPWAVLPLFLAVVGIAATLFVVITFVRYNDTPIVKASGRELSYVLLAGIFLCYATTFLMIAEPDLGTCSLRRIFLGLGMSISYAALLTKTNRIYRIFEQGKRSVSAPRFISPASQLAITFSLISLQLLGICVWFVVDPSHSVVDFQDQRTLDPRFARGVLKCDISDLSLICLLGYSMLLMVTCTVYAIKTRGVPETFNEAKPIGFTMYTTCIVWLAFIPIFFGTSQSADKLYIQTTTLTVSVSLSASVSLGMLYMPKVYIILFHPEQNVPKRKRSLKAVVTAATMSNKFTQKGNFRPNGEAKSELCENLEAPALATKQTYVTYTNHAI

Potentiation (% max glutamate), inactive:
O=C(Nc1ccc(Cl)c(Cl)c1)c1cnccn1 15.3%
Cn1cccc1C(=O)Nc1ccc(Cl)c(Cl)c1 23.5%
O=C(Nc1ccc(Cl)c(Cl)c1)c1cc2ccccc2o1 22.2%
O=C(Nc1ccc(Cl)c(Cl)c1)c1ccccc1 29.1%
O=C(Nc1ccc(Cl)c(Cl)c1)c1ccc(-c2ccccc2)o1 18%
O=C(Nc1ccc(Cl)c(Cl)c1)C1CCCCC1 28.3%
